# Bioassay records: PubChem, National Center for Advancing Translational Sciences (NCATS)
# Only some compounds are listed: those with a hit (about 4.3% of all), similar ones and a draw of the others.
# SW480 rereplic: induces DNA re-replication in SW480 colon adenocarcinoma cells; SW480 DNA re-replication, Hoechst DNA content imaging, 48 h; Potency, µM (highest dose often 46.1 µM), hits mostly activators; 1.8% of 340,000 active; AID 624297; also: nearly all actives have a fitted effect of over 55% in size
#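 Hoechst fluorescence of nuclei (405 nm excitation, 500-530 nm emission) measured by plate-scanning imager after 48 hr compound exposure at 37 C; re-replication scored as increased number of nuclei with elevated intensity.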
# uPA surface inh: inhibitors of cell surface uPA generation | 0.31% of 330,000 active | Potency, µM (doses to about 38.3 µM), usual class: inhibitors | cell surface uPA generation assay, qHTS; active = well fitted inhibition curve with a large enough effect; inconclusive = small, poorly fitted or top-dose-only effect; inactive = no such curve, though single readings can be large or run the other way; tested in mouse RAW 264.7 cells; also: nearly all actives have a fitted effect of over 55% in size
# MCF10A rereplic: DNA re-replication induction in MCF 10a cells | MCF 10A DNA re-replication, Hoechst nuclear intensity, 48 h | Potency, µM (highest dose often 46.1 µM), actives largely listed as activators | 2.9% of 350,000 active | AID 624296; also: nearly all actives have a fitted effect of over 50% in size
# Giardia kill: kills Giardia lamblia; Giardia lamblia trophozoite viability; AID 540267; 0.15% of 340,000 active; activity change, % at 7.66 µM, hits read low; in the data active = activity change below about -80%; inconclusive = between about -30% and that limit;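 also: parasites exposed to compound for two days anaerobically before the ATP read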
#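 Each well holds 100 Giardia trophozoites and compound. After two days (48 hrs) at 37 deg C in anaerobic conditions, ATP is quantified by luminescence.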
# Hits are given with their value; i = inactive; ? = inconclusive; nt = no result shown; [ ] = dose if it differs, or a comment. Unless noted, calls follow the shape of the dose curve; as a rule, active = well fitted activation curve with a large enough effect; inconclusive = small, poorly fitted or top-dose-only effect; inactive = no such curve, though single readings can be large or run the other way.
SMILES,SW480 rereplic,uPA surface inh,MCF10A rereplic,Giardia kill
COc1cc(/C=C2/CCCC(C(=O)C(F)(F)F)=C2O)ccc1O,i,i,i,i
NC(=S)Nc1cccc2cc3ccccc3cc12,12µM,i,?,i
CCCCn1c(N)c(N(CCOC)C(=O)CN(C)S(=O)(=O)c2ccc(F)cc2)c(=O)[nH]c1=O,i,i,i,i
CCOc1cc(CNCCSc2nnnn2C)cc(Br)c1OCc1ccccc1,?,i,15µM,i
Cc1ccc(-n2cnc(N)c2C(=O)c2cccc([N+](=O)[O-])c2)cc1,?,i,15µM,i
CCOC(=O)c1[nH]c(C)c(C(=O)Nc2ccccc2F)c1C,8.2µM,i,7.31µM,i
O=C(CNC(=O)C1CCCCC1)OCC(=O)c1ccc(C2CCCCC2)cc1,nt,nt,nt,i
COc1ccc(N2CCN(C(=O)c3ccc(CS(=O)Cc4ccc(Cl)cc4)o3)CC2)cc1 (stereo unspecified),i,i,i,i
CCOc1ccc(Nc2oc(-c3cccc(Cl)c3)nc2C#N)cc1,?,nt,16µM,i
CCOc1cccc(CNCCSc2nnnn2C)c1,i,i,i,i
Cc1ccc(-c2cnc3c(Cl)c(C)nn3c2)cc1,10µM,i,?,i
Cc1nc(NC(=O)c2ccco2)sc1-c1csc(Nc2ccc(Cl)cc2Cl)n1,?,i,16µM,i
CCc1ccc2nc3nc(C)cc(C)c3c(N)c2c1,2.91µM,i,i,i
COc1cc(NC(=O)COc2ccc(Cl)cc2)ccc1NC(=O)C(C)C,i,i,i,i
COc1ccc(-c2ccnc3nc(N4CCOCC4)nn23)cc1,i,i,i,i
CCOC(=O)c1[nH]c(C)c(C(=O)OCC(=O)NC(C)c2ccc(F)cc2)c1C (stereo unspecified),9.2µM,?,?,i
Cc1ccc(Cl)cc1N1CCN(C(=O)c2ccc(CS(=O)Cc3ccc(Cl)cc3)o2)CC1 (stereo unspecified),i,i,?,i
CCOC(=O)C1=C(C)NC(=S)NC1c1ccc(-c2ccc(Cl)cc2)o1 (stereo unspecified),i,i,?,i
CC(C)C[C@@H](CNCC(=O)[C@H](CC(C)C)NC(=O)c1[nH]cnc1C(=O)N[C@@H](C)CN)NC(=O)c1nc[nH]c1C(=O)N[C@@H](CC(=O)O)C(=O)O,i,i,i,i
COc1ccccc1N(CC(=O)NCCSCc1ccccc1)S(C)(=O)=O,i,?,i,i
C(=NN=C(NN=Cc1cccs1)NN=Cc1cccs1)c1cccs1,?,i,i,i
Cc1ccc(C)c(S(=O)(=O)N2CCN(C(=O)CCC(=O)NCc3ccc(Cl)cc3Cl)CC2)c1,i,i,21µM,i
NNC(=O)c1nn(-c2ccc(Cl)cc2)cc1O,21µM,i,i,i
COc1c(Cl)cc(C(=O)NN)cc1Cl,13µM,i,?,i
CCCCCCCCCCCCN1[C@@H](CC(=O)O)c2cc(C(F)(F)F)ccc2S1(=O)=O,i,i,16µM,i
SMILES,SW480 rereplic,uPA surface inh,MCF10A rereplic,Giardia kill
COc1ccc2c(c1OC)C(=O)OC2c1ccc(O)cc1 (stereo unspecified),nt,nt,nt,i
Oc1ccccc1C1CC(c2cccs2)=NC(c2ccc(Cl)cc2)N1 (stereo unspecified),18µM,?,4.6µM,i
CCCCCCCCCCCn1nnnc1N,i,i,i,i
C/C(CCN1CCCCc2nc(C)c(C)cc21)=N\O[C@@H](C)CN1CCCCc2nc(C)c(C)cc21,?,nt,23µM,nt
O=[N+]([O-])c1ccc(S(=O)(=O)c2cccc(C(F)(F)F)c2)nc1,4.11µM,i,5.17µM,i
Cc1ccc(Cn2c(CCNC(=O)c3cccc(C)c3)nc3ccccc32)cc1,nt,nt,nt,i
CC(=O)C1=C(O)C(=O)N(c2ccc(Br)cn2)C1c1ccc(Br)cc1 (stereo unspecified),?,?,?,i
CCOc1ccc(Nc2oc(-c3ccco3)nc2C#N)cc1,i,i,?,i
O=C(c1ccncc1)N1CCN(S(=O)(=O)c2cccc(Cl)c2)CC1,i,i,i,i
O=C(c1ccccc1)c1cc([N+](=O)[O-])ccc1N1CCCC1,i,i,?,i
O=C1NC(Cc2c[nH]c3ccccc23)C(=O)N1Cc1ccc(CN2C(=O)NC(Cc3c[nH]c4ccccc34)C2=O)cc1 (stereo unspecified),i,i,20.6µM,i
COc1ccc(-c2cn[nH]c2-c2ccc(O)cc2O)cc1OC,i,i,i,i
CCOC(=O)c1cc2c(ccn2C)n1Cc1cc(C)ccc1C,i,i,i,i
C#CCNC(=O)C1=C[C@H](C(C)(C)C)C[C@H](OCc2ccc(CO)cc2)O1,i,i,18µM,i
O=C(c1ccc(Br)s1)N1CCN(c2ccccn2)CC1,i,i,i,i
Nc1ccc(C#Cc2ccc3c(=O)c4ccccc4oc3c2)cc1,16µM,1.3µM,?,i
CS(=O)(=O)N1N=C(c2cccs2)CC1c1ccccc1O (stereo unspecified),i,i,i,i
CN(C(=O)CCl)C1CCCc2ccccc21 (stereo unspecified),2.31µM,?,?,i
CN(CC(=O)Nc1ccc(F)c(F)c1F)C(=O)c1ccc(-n2cncn2)cc1,i,i,i,i
NCCCNc1ccc(Br)cn1,nt,nt,nt,i
COc1cc(/C=C/c2nc3ccccc3c(=O)[nH]2)cc(OC)c1OC,3.3µM,?,18µM,i
COc1cc2c(cc1OC)C(C(C(=O)N(CCc1ccc(OC)c(OC)c1OC)CCc1ccc(OC)c(OC)c1OC)c1ccccc1)=NCC2 (stereo unspecified),i,nt,i,nt
COc1ccc(C(=O)CCN2CCc3cc(OC)c(OC)cc3C2)cc1,i,i,3.7µM,i
CCCCN1CCCC[C@H]1C(=O)Nc1c(C)cccc1C,i,nt,i,nt
CCC(C(=O)NC1CCCC1)N(C(=O)c1snc(C(N)=O)c1N)c1ccc(C)cc1C (stereo unspecified),i,nt,i,i
SMILES,SW480 rereplic,uPA surface inh,MCF10A rereplic,Giardia kill
CCOC(=O)c1cc2sccc2n1CCCN1C(=O)c2ccccc2C1=O,i,i,21µM,i
N#C/C(=C\c1ccccn1)c1nc2ccccc2s1,16µM,i,15µM,i
CCN1c2ccccc2N(C)C1(C)c1ccccc1 (stereo unspecified),12µM,i,?,i
CN(CC(=O)Nc1cccc(F)c1)C(=O)c1ccc2c(c1)CC(c1ccccc1)OC2=O (stereo unspecified),18µM,4µM,18µM,i
COc1ccc(/C=C2\SC(=O)N(CC(=O)Nc3cccc(C)c3)C2=O)cc1O,?,i,21µM,i
CCOc1ccc(C(=O)COC(=O)c2cc([N+](=O)[O-])ccc2N2CCOCC2)cc1,4.11µM,i,?,i
Cc1ccc(C(=O)c2cc([N+](=O)[O-])ccc2N2CCCCC2)cc1C,1.84µM,i,?,i
Cc1cc(=O)oc2cc3c(cc12)OCCO3,i,i,i,i
O=C(Nc1ccc2oc(=O)ccc2c1)c1ccc(-c2ccccc2[N+](=O)[O-])o1,?,i,12µM,i
